# Only some compounds are listed: those with a hit (about 3.2% of all), similar ones and a draw of the others.
# GLP1R cytotox: cytotoxicity in counter-screen for GLP-1R inverse agonists | HEK293 cAMP-luciferase reporter cells, luminescence, 24 h | Potency, µM (series often up to 38.3 µM), for the others: top-dose activity change, negative = inhibition, usual class: inhibitors | hit rate 0.13% among 410,000 | AID 624418;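 also: loss of luciferase light is scored as toxicity; % is scaled to controls: 0 for no effect and ±100 for the full control effect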
#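 Quantitative HTS format, 1536 wells, 200 cells/uL seeded. Compounds: 23 nL, 24 h, 37 °C. Detection: luciferase reagent, luminescence at 12 min RT; decreased signal taken as cytotoxic.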
# GLP-1R agonist: agonists of human GLP-1 receptor; HEK293 GLP-1R CRE-luciferase, luminescence, 4-6 h; cells express a hypersensitive GLP-1R form; Potency, µM (top dose mostly 45.6 µM), without a hit: at the top dose activation, hits mostly activators; hit rate 0.007% among 380,000; AID 624172; also: % of control where 0% means no effect
# Target sequence (P43220 whole entry, looked up): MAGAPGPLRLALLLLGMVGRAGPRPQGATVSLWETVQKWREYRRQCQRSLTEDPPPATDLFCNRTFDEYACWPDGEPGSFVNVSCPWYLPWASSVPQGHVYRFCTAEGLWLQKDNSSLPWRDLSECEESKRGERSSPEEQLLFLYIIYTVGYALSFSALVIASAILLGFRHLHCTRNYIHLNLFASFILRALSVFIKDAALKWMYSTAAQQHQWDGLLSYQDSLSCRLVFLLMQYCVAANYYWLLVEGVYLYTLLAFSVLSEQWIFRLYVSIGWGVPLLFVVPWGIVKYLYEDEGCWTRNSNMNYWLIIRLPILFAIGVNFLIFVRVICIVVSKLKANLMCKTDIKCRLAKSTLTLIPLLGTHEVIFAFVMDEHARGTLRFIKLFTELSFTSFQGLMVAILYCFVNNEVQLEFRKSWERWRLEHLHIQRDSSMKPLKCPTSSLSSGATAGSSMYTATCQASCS
# GLP-1R inv ag: acts as inverse agonist at human GLP-1 receptor; hit rate 1.6% among 410,000; Potency, µM (top dose mostly 38.3 µM), inactives show at the top dose activity change, negative = inhibition, actives largely listed as inhibitors; HEK293 GLP-1R CRE-luciferase, luminescence, 24 h; GLP-1R form is constitutively active; P43220; AID 624417; also: % is scaled to controls: 0 for no effect and ±100 for the full control effect; nearly all actives have a fitted effect of over 55% in size
#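 HEK293 cells stably co-expressing constitutively active GLP-1R and a cAMP-responsive luciferase reporter were seeded in DMEM with 10% Nu serum, given compounds after 12 h, and incubated 24 h at 37 deg C. Luminescence was then read.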
# ClpP mod: qHTS Assay for Activators of ClpP; ATP-dependent Clp protease proteolytic subunit (Bacillus subtilis (strain 168)), P80244; purified B. subtilis ClpP, FRET peptide cleavage, 20 min; Potency, µM (doses to about 57.5 µM), without a hit: top-dose activity change, negative = active; hit rate 1.9% among 340,000; active = well fitted falling curve with a large enough effect; inconclusive = small, poorly fitted or top-dose-only effect; inactive = no such curve, though single readings can be large or run the other way; also: the source files actives as falling curves though it sought activators and does not explain the sign; nearly all actives have a fitted effect of over 65% in size
# Target sequence (P80244 whole entry, looked up): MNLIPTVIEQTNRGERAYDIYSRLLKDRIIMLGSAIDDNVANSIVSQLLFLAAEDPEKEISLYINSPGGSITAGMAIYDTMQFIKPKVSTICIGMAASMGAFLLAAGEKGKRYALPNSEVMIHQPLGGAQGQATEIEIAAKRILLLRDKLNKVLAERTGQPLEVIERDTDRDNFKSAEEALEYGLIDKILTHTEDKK
#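 FRET quenching reversal measured ClpP activation: 10 microg/mL B. subtilis ClpP at pH 8 with the FRET-FV decapeptide, read at 430 nm after 320 nm excitation. The 20-min minus 0-min signal was scaled between DMSO/no-enzyme wells and ADEP (5.8 microM final).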
# Active calls of the source: *; ? = inconclusive; nt = no result shown; ! = not confirmed by another sample; [ ] = remark or other dose. Unless noted, calls follow the shape of the dose curve; as a rule, active = well fitted curve in the direction sought with a large enough effect; inconclusive = small, poorly fitted or top-dose-only effect, or another doubt; inactive = no such curve, though single readings can be large; an effect the other way counts as inactive or inconclusive. Potency is read from the fitted curve at half-maximal effect.
SMILES,GLP1R cytotox,GLP-1R agonist,GLP-1R inv ag,ClpP mod
Cc1ccc(C(C)C)c(OCCCCN2CCNCC2)c1,-4%,-6%,2.2µM*,1%
Nc1[nH]nc2nc(-c3ccccc3)[nH]c(=O)c12,11%,-6%,20%,-5%
COc1cccc(CN2CCN(Cc3cccc(Oc4ccccc4)c3)CC2)c1OC,?,-2%,6.3µM*,-3%
N=C1CCCN1CC(=O)c1ccc(Cl)cc1,0%,1%,5%,2%
Brc1cc2c(cc1C1OCCO1)OCO2,9%,-2%,-18%,-6%
O[C@@H]1CN(CC2CCCCC2)[C@@H](c2ccccc2)C[C@H]1n1cc(-c2ccc(F)cc2)nn1,?,-1%,4µM*,-6%
O=C(Nc1ccc(C(F)(F)F)cc1)C1(c2cccs2)CCOCC1,-2%,nt,?,2%
O=C1Nc2ccc([N+](=O)[O-])cc2OC1CCN1CCN(c2ccccc2)CC1 (centres undefined),-22%,0%,11µM*,nt
CC(C)=CCOc1ccc([C@@H]2COc3c(ccc4c3C=CC(C)(C)O4)C2)c(O)c1,?,-3%,10µM*,-2%
COc1ccc(C2CN=NC23CCCc2ccccc2C3=O)cc1 (centres undefined),-7%,-4%,0%,2%
COc1ccccc1N1CCN(C(=O)c2oc3ccccc3c2NC(=O)C(C)Oc2ccccc2)CC1 (centres undefined),17%,nt,1%,-14%
COc1cc2c(cc1OC)[C@@H](Cc1cc(OC)c(OC)c(OC)c1)[N@+](C)(CCCOC(=O)CC/C=C/CCC(=O)OCCC[N@+]1(C)CCc3cc(OC)c(OC)cc3[C@H]1Cc1cc(OC)c(OC)c(OC)c1)CC2,nt,0%,nt,nt
CN1CCN(c2cc(-c3ccccc3)nc3cc(-c4ccc(F)cc4)nn23)CC1,1%,15%,?,22µM*
CCOCCCNC(=O)c1cc(Sc2cccc(Cl)c2)nc2ccccc12,-4%,8%,?,-1%
CCc1c(C)[nH]c2nc3ccccc3n2c1=O,3%,-1%,0%,28µM*
Cc1cc(NCCN(C)C)n2nc(-c3cccs3)cc2n1,9%,-6%,4%,28µM*
COc1cccc(CNC(=S)Nc2ccc(Cl)cc2C)c1,?,0%,?,0%
COc1cccc(/C=C/c2onc(C)c2S(=O)(=O)N2CCC(C(=O)N3CCC(C)CC3)CC2)c1,-3%,nt,12%,32µM*
CC1(C(=O)NCc2ccccc2)Cc2c(-c3ccc(C(N)=O)cc3)ccnc2O1 (centres undefined),?,20%,6.3µM*,?
COCCNC(=O)Cn1c(-c2cccs2)cc2cc(Cl)ccc21,8%,nt,?,28µM*
CC(CCc1ccccc1)NC(=O)CNC(=S)N(Cc1cccs1)C1CCCC1 (centres undefined),-3%,11%,5µM*,nt
COc1ccc(NC(=S)NCC(c2ccco2)N2CCCC2)cc1 (centres undefined),-2%,9%,1%,nt
CC1=C(C(=O)Nc2ccc(C)cc2C)C(c2ccccc2F)n2nc(SCC(=O)c3ccc(C)cc3)nc2N1 (centres undefined),13%,nt,8%,-5%
Cc1cc(NCCCN2CCOCC2)n2c(nc3ccccc32)c1C#N,117%,-5%,17%,-2%
COc1ccc2oc(-c3ccco3)cc(=O)c2c1,12%,10%,43%,4%
SMILES,GLP1R cytotox,GLP-1R agonist,GLP-1R inv ag,ClpP mod
O=C(c1cccc(F)c1)N1CCC(N2CCOCC2)CC1,0%,0%,13%,14µM*
CC(C)(C)CC(=O)Nc1ccc(-c2nnc3n2CCCCC3)cc1,-15%,-4%,5%,-1%
COc1cc2ccccc2cc1C(=O)N1CCN(c2nc3c(F)cc(F)cc3s2)CC1,-1%,nt,5%,-12%
Cc1ccc(N(C(=O)COc2ccccc2C)S(=O)(=O)c2ccc(Cl)cc2)cc1,-14%,nt,?,0.71µM*
CC(O)CNCc1ccc(-c2ccccc2)cc1 (centres undefined),6%,2%,0%,-2%
CCOc1ccc2c(c1)C(C)=CC(C)(C)N2C(=O)Nc1ccccc1,7%,4%,37%,28µM*
CC1=CC(c2ccccc2)n2nc(N3C(=O)CCC3=O)nc2N1 (centres undefined),11%,-8%,8%,28µM*
C=C1CCN([C@H](C(=O)NCc2ccc(Cl)c(Cl)c2)C(C)C)S(=O)(=O)c2ccccc21,0%,-7%,10µM*,0%
COc1ccc(OC)c(NC(=O)c2cccn2-c2nnc(N3CCCCC3)s2)c1,2%,nt,-9%,-1%
COC(=O)C1CCN(C(=O)COC(=O)Cc2c[nH]c3ccccc23)CC1,60%,0%,1%,32µM*
COc1cccc(-c2nn(-c3ccccc3)cc2C(=O)Nc2nccs2)c1,-27%,-10%,7.1µM*,-1%
Oc1cnc2ccccc2c1CN1CCOCC1,7%,-7%,-2%,20µM*
Cc1cn2c(=O)cc(COC(=O)c3cccc(NC(=O)COc4ccccc4)c3)nc2s1,0%,nt,?,23%
COCCCNC(=O)CSc1nc2ccccc2c(=O)n1Cc1ccc2c(c1)OCO2,-2%[7.66 µM],0%,11%[7.66 µM],28µM*
O=C(NCC(c1cccs1)N1CCOCC1)c1cccc(S(=O)(=O)Nc2ccc(F)cc2)c1 (centres undefined),3%,-6%,-14%,0%
COC(=O)c1c(C)oc2ccc(N(C(=O)Oc3ccccc3)S(=O)(=O)c3ccc(C(C)(C)C)cc3)cc12,1%,nt,-6%,0%
O=Cc1c(Cl)nc2ccccn12,1%,-2%,11%,nt
COc1ccccc1NS(=O)(=O)c1cc(NC(=O)c2ccncc2)ccc1N1CCOCC1,6%,21%,75%,25µM*
CCOC(=O)C(NC(C)=O)(Nc1cccc(F)c1)C(F)(F)F (centres undefined),8%,7%,7%,-3%
O=C(CSCc1cnn(-c2ccccc2)c1-n1cccc1)NCc1cccc(Cl)c1,0%,nt,?,-22%
CCOC(=O)c1c(-c2ccc(F)cc2)csc1NC(=O)c1c(-c2ccccc2)noc1C,2%[1.53 µM],6%,?,20µM*
CCCN(CC(=O)Nc1ccccc1C)CC(=O)Nc1ccc(Br)cc1F,-23%,12%,10µM*,0%
O=C1CC(N2CCN(c3ccccn3)CC2)C(=O)N1c1ccc(F)cc1 (centres undefined),4%,1%,0%,nt
Cc1nn(C(C)(C)C)c(OC(=O)C2CCCC2)c1S(=O)(=O)c1ccccc1,-18%,-27%,?,11µM*
COc1cccc(NC(=O)N2CCN(c3nc(-c4cccc(OC)c4)cs3)CC2)c1,-22%,-5%,13µM*,0%
O=C(CSc1ncnc2c1nnn2Cc1ccc(F)cc1)NC1CCCCC1,-19%,-1%,-3%,0%
CCN(C(=O)c1cccnc1)c1ccccc1,28%,7%,13%,-1%
c1ccc(-n2ncc3c(N4CCCCC4)ncnc32)cc1,4%,-5%,4µM*,-3%

# High-throughput results: PubChem BioAssay, National Center for Advancing Translational Sciences (NCATS)
